# According to the supplement of paper PMC8728848:
# This is one part of a sample in which the strongest signals are shown more often than they occur.
# Columns and labels:
# Test in all cases: glycan array binding signal (z-score within array); higher = stronger binding
# Conditions in all cases: glycan notation: IUPAC condensed, linker removed
# [1] = molecular target: Fuc(a1-2)Gal(b1-3)GalNAc(a1-3)[Fuc(a1-2)]Gal(b1-4)Glc
# Outline: (§1)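 From the Consortium for Functional Glycomics database, 3228 arrays were curated, keeping only those whose protein sequence was available. Binding is given as a within-array Z-score averaged across arrays sharing a protein sequence and across linkers. Negative Z-scores can be read as non-binding.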
# [2] = molecular target: Fuc(a1-2)Gal(b1-3)GalNAc(b1-4)[Neu5Ac(a2-3)]Gal(b1-4)Glc
# Outline: as §1
# [3] = molecular target: Fuc(a1-2)Gal(b1-3)GlcNAc(b1-3)[Neu5Ac(a2-6)Gal(b1-4)GlcNAc(b1-6)]Gal(b1-4)Glc
# Outline: as §1
# [4] = molecular target: Fuc(a1-2)Gal(b1-4)GlcNAc
# Outline: as §1
# [5] = molecular target: Fuc(a1-2)[Gal(a1-3)]Gal(b1-3)GlcNAc(b1-6)GalNAc
# Outline: as §1
# [6] = molecular target: Fuc(a1-2)[Gal(a1-4)]Gal(b1-4)GlcNAc
# Outline: as §1
# [7] = molecular target: Fuc(a1-2)[GalNAc(a1-3)]Gal(b1-3)GlcNAc(b1-6)GalNAc
# Outline: as §1
# [8] = molecular target: Fuc(a1-2)[GalNAc(a1-3)]Gal(b1-4)GlcNAc
# Outline: as §1
# [9] = molecular target: Fuc(a1-2)[GalNAc(a1-3)]Gal(b1-4)GlcNAc(b1-3)Gal(b1-4)GlcNAc
# Outline: as §1
# [10] = molecular target: Fuc(a1-2)[GalNAc(a1-3)]Gal(b1-4)GlcNAc(b1-6)GalNAc
# Outline: as §1
# [11] = molecular target: Gal(a1-3)Gal(b1-3)GlcNAc
# Outline: as §1
# [12] = molecular target: Gal(a1-3)Gal(b1-3)[Fuc(a1-4)]GlcNAc(b1-2)Man(a1-3)[Gal(a1-3)Gal(b1-3)[Fuc(a1-4)]GlcNAc(b1-2)Man(a1-6)]Man(b1-4)GlcNAc(b1-4)GlcNAc
# Outline: as §1
# [13] = molecular target: Gal(a1-3)Gal(b1-4)[Fuc(a1-3)]GlcNAc(b1-2)Man(a1-3)[Gal(a1-3)Gal(b1-4)[Fuc(a1-3)]GlcNAc(b1-2)Man(a1-6)]Man(b1-4)GlcNAc(b1-4)GlcNAc
# Outline: as §1
# [14] = molecular target: Gal(a1-4)Gal(b1-4)GlcNAc(b1-2)Man(a1-3)[Gal(a1-4)Gal(b1-4)GlcNAc(b1-2)Man(a1-6)]Man(b1-4)GlcNAc(b1-4)GlcNAc
# Outline: as §1
# [15] = molecular target: Gal(b1-3)GlcNAc(a1-6)Gal(b1-4)GlcNAc
# Outline: as §1
# [16] = molecular target: Gal(b1-3)GlcNAc(b1-2)Man(a1-3)[Gal(b1-3)GlcNAc(b1-2)Man(a1-6)]Man(b1-4)GlcNAc(b1-4)[Fuc(a1-6)]GlcNAc
# Outline: as §1
# [17] = molecular target: Gal(b1-3)GlcNAc(b1-3)Gal(b1-4)[Fuc(a1-3)]GlcNAc
# Outline: as §1
# [18] = molecular target: Gal(b1-3)[Fuc(a1-4)]GlcNAc(b1-2)Man
# Outline: as §1
# [19] = molecular target: Gal(b1-4)GlcNAc(b1-2)Man(a1-3)Man(b1-4)GlcNAc(b1-4)GlcNAc
# Outline: as §1
# [20] = molecular target: Gal(b1-4)GlcNAc(b1-2)[Gal(b1-4)GlcNAc(b1-4)]Man(a1-3)[GlcNAc(b1-4)][Gal(b1-4)GlcNAc(b1-2)Man(a1-6)]Man(b1-4)GlcNAc(b1-4)GlcNAc
# Outline: as §1
# [21] = molecular target: Gal(b1-4)GlcNAc(b1-3)Gal(b1-3)GalNAc
# Outline: as §1
# [22] = molecular target: Gal(b1-4)GlcNAc(b1-3)Gal(b1-4)GlcNAc(b1-2)Man(a1-3)[Gal(b1-4)GlcNAc(b1-3)Gal(b1-4)GlcNAc(b1-2)Man(a1-6)]Man(b1-4)GlcNAc(b1-4)[Fuc(a1-6)]GlcNAc
# Outline: as §1
# [23] = molecular target: Gal(b1-4)GlcNAc(b1-3)Gal(b1-4)GlcNAc(b1-2)[Gal(b1-4)GlcNAc(b1-3)Gal(b1-4)GlcNAc(b1-6)]Man(a1-6)[Gal(b1-4)GlcNAc(b1-3)Gal(b1-4)GlcNAc(b1-2)Man(a1-3)]Man(b1-4)GlcNAc(b1-4)GlcNAc
# Outline: as §1
# [24] = molecular target: Gal(b1-4)GlcNAc(b1-3)Gal(b1-4)GlcNAc(b1-3)Gal(b1-4)GlcNAc(b1-2)[Gal(b1-4)GlcNAc(b1-3)Gal(b1-4)GlcNAc(b1-3)Gal(b1-4)GlcNAc(b1-6)]Man(a1-6)[Gal(b1-4)GlcNAc(b1-3)Gal(b1-4)GlcNAc(b1-3)Gal(b1-4)GlcNAc(b1-2)Man(a1-3)]Man(b1-4)GlcNAc(b1-4)[Fuc(a1-6)]GlcNAc
# Outline: as §1
# [25] = molecular target: Gal(b1-4)GlcNAc(b1-3)Gal(b1-4)GlcNAc(b1-3)Gal(b1-4)GlcNAc(b1-3)Gal(b1-4)GlcNAc(b1-2)[Gal(b1-4)GlcNAc(b1-3)Gal(b1-4)GlcNAc(b1-3)Gal(b1-4)GlcNAc(b1-3)Gal(b1-4)GlcNAc(b1-6)]Man(a1-6)[Gal(b1-4)GlcNAc(b1-3)Gal(b1-4)GlcNAc(b1-3)Gal(b1-4)GlcNAc(b1-3)Gal(b1-4)GlcNAc(b1-2)Man(a1-3)]Man(b1-4)GlcNAc(b1-4)[Fuc(a1-6)]GlcNAc
# Outline: as §1
# [26] = molecular target: Gal(b1-4)GlcNAc(b1-3)Gal(b1-4)GlcNAc(b1-3)Gal(b1-4)GlcNAc(b1-3)Gal(b1-4)GlcNAc(b1-3)Gal(b1-4)GlcNAc(b1-2)Man(a1-3)[Gal(b1-4)GlcNAc(b1-3)Gal(b1-4)GlcNAc(b1-3)Gal(b1-4)GlcNAc(b1-3)Gal(b1-4)GlcNAc(b1-3)Gal(b1-4)GlcNAc(b1-2)Man(a1-6)]Man(b1-4)GlcNAc(b1-4)GlcNAc
# Outline: as §1
# [27] = molecular target: Gal(b1-4)GlcNAc(b1-3)Gal(b1-4)GlcNAc(b1-3)GalNAc
# Outline: as §1
binder,measurement,setting,value
"Arath Fbox (Arabidopsis thaliana), NP_178341.1 (protein) EFTWGRKRRVKSESSPFDSFPEDCISYIISFTNPRDACVAATVSKTFESTVKSDIIWEKFLPADYESLIPPSRVFSSKKELYFSLCNDPVLFDDDKKSVWLEKASGKRCLMLSAMNLSIIWGDNPQYWQWIPIPESRFEKVAKLRDVCWFEIRGRTNTRVLSPRTRYSAYIVFKGVDKCYGFQNVAIEAAVGVVGQEPSRRLICFSEAIRRGRRNVVKPKQREDGWMEIELGEFFNDGGIMDNDEIEMSALETKQLNRKCGLIIQGIEIRPAKILAAAAASFLEQKLISEEDLNSAVDHHHHHH",glycan array binding signal (z-score),[1],-0.513
same,glycan array binding signal (z-score),[2],-0.123
same,glycan array binding signal (z-score),[3],-0.599
same,glycan array binding signal (z-score),[4],0.005
same,glycan array binding signal (z-score),[5],0.025
same,glycan array binding signal (z-score),[6],0.262
same,glycan array binding signal (z-score),[7],-0.626
same,glycan array binding signal (z-score),[8],-0.433
same,glycan array binding signal (z-score),[9],-0.64
same,glycan array binding signal (z-score),[10],-0.711
same,glycan array binding signal (z-score),[11],12
same,glycan array binding signal (z-score),[12],3.32
same,glycan array binding signal (z-score),[13],0.161
same,glycan array binding signal (z-score),[14],0.198
same,glycan array binding signal (z-score),[15],0.001
same,glycan array binding signal (z-score),[16],3.36
same,glycan array binding signal (z-score),[17],-0.717
same,glycan array binding signal (z-score),[18],2.33
same,glycan array binding signal (z-score),[19],-0.673
same,glycan array binding signal (z-score),[20],-0.348
same,glycan array binding signal (z-score),[21],-0.431
same,glycan array binding signal (z-score),[22],3.33
same,glycan array binding signal (z-score),[23],2.73
same,glycan array binding signal (z-score),[24],2.13
same,glycan array binding signal (z-score),[25],2.36
same,glycan array binding signal (z-score),[26],2.6
same,glycan array binding signal (z-score),[27],0.46
